# Laboratory results as given in PubChem BioAssay AID1159580 (chemical genetic matrix, 2015).
# The whole screen tested about 5,500 compounds, of which about 2,000 (36%) were called active. Not shown: some 18% with an inconclusive outcome. The list shows a part of the results. Values without a mark were called inactive. Cut-off read from the data, not from the text of the source: active = normalized growth mostly below about 0.91 (no sharp cut-off); inconclusive = no clear call, values can overlap the other calls; inactive = mostly above about 0.92.
# Test: chemical genetic growth profiling, strain panel (AID 1159580);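 note: tested at 20 µM; growth read once vehicle control cultures reached saturation at 30 °C; 1 = growth at the plate median or of vehicle wells; lower values mean less growth of the strain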
# Settings: growth OD
# [1] = S. cerevisiae deletion strains, locus YAL013W, strain DEP1, hits give low values
# [2] = S. cerevisiae deletion strains, locus YBR229C, strain ROT2, hits give low values
# [3] = S. cerevisiae deletion strains, locus YDL101C, strain DUN1, hits give low values
# [4] = S. cerevisiae deletion strains, locus YDL134C, strain PPH21, hits give low values
# [5] = S. cerevisiae deletion strains, locus YDR150W, strain NUM1, hits give low values
# [6] = S. cerevisiae deletion strains, locus YEL061C, strain CIN8, hits give low values
# [7] = S. cerevisiae deletion strains, locus YGR078C, strain PAC10, hits give low values
# [8] = S. cerevisiae deletion strains, locus YHR030C, strain SLT2, hits give low values
# [9] = S. cerevisiae deletion strains, locus YHR087W, strain rtc3, hits give low values
# [10] = S. cerevisiae deletion strains, locus YJL187C, strain SWE1, hits give low values
# [11] = S. cerevisiae deletion strains, locus YJR043C, strain POL32, hits give low values
# [12] = S. cerevisiae deletion strains, locus YJR075W, strain HOC1, hits give low values
# [13] = S. cerevisiae deletion strains, locus YLR039C, strain RIC1, hits give low values
# [14] = S. cerevisiae deletion strains, locus YLR058C, strain SHM2 (second series), hits give low values
# [15] = S. cerevisiae deletion strains, locus YLR085C, strain ARP6, hits give low values
# [16] = S. cerevisiae deletion strains, locus YLR262C, strain YPT6, hits give low values
# [17] = S. cerevisiae deletion strains, locus YML094W, strain GIM5, hits give low values
# [18] = S. cerevisiae deletion strains, locus YMR219W, strain ESC1, hits give low values
# [19] = S. cerevisiae deletion strains, locus YMR263W, strain SAP30, hits give low values
# [20] = S. cerevisiae deletion strains, locus YNL153C, strain GIM3, hits give low values
# [21] = S. cerevisiae deletion strains, locus YNL298W, strain CLA4 (second series), hits give low values
# [22] = S. cerevisiae deletion strains, locus YNL322C, strain KRE1, hits give low values
# [23] = S. cerevisiae deletion strains, locus YNR030W, strain Alg12, hits give low values
# [24] = S. cerevisiae deletion strains, locus YPL055C, strain LGE1, hits give low values
# [25] = S. cerevisiae deletion strains, locus YPL241C, strain CIN2, hits give low values
# [26] = S. cerevisiae deletion strains, locus YPR135W, strain CTF4, hits give low values
# [27] = S. cerevisiae strains, strain wild type, hits give low values
# [28] = S. cerevisiae deletion strains, locus YCL061C, strain MRC1, hits give low values
# [29] = S. cerevisiae deletion strains, locus YGR229C, strain SMI1, hits give low values
# [30] = S. cerevisiae deletion strains, locus YKL190W, strain CNB1, hits give low values
# [31] = S. cerevisiae deletion strains, locus YOL006C, strain TOP1, hits give low values
# [32] = S. cerevisiae deletion strains, locus YMR307W, strain GAS1, hits give low values
smiles,measurement,setting,value
CC(C)(C)c1nc(N)sc1Br,normalized growth,[1],1
same,normalized growth,[2],0.998
same,normalized growth,[3],1.04
same,normalized growth,[4],0.986
same,normalized growth,[5],0.993
same,normalized growth,[6],1.02
same,normalized growth,[7],1
same,normalized growth,[8],0.98
same,normalized growth,[9],1.01
same,normalized growth,[10],1
same,normalized growth,[11],1.01
same,normalized growth,[12],1.01
same,normalized growth,[13],0.932
same,normalized growth,[14],1
same,normalized growth,[15],0.985
same,normalized growth,[16],0.951
same,normalized growth,[17],0.965
same,normalized growth,[18],1.01
same,normalized growth,[19],0.993
same,normalized growth,[20],1.02
same,normalized growth,[21],0.981
same,normalized growth,[22],1.01
same,normalized growth,[23],1
same,normalized growth,[24],0.984
same,normalized growth,[25],0.995
same,normalized growth,[26],0.868
same,normalized growth,[27],1
CN1c2ccccc2C(=O)NC1c1cc(Br)cs1 (centres undefined),normalized growth,[1],1.02
same,normalized growth,[2],0.996
same,normalized growth,[28],1.02
same,normalized growth,[3],0.996
same,normalized growth,[4],1.01
same,normalized growth,[5],0.996
same,normalized growth,[6],0.997
same,normalized growth,[7],1
same,normalized growth,[29],0.998
same,normalized growth,[8],0.99
same,normalized growth,[9],1.01
same,normalized growth,[11],1.02
same,normalized growth,[12],0.993
same,normalized growth,[30],1.01
same,normalized growth,[13],1.07
same,normalized growth,[14],1.01
same,normalized growth,[15],1.06
same,normalized growth,[16],1.06
same,normalized growth,[17],1.01
same,normalized growth,[18],1.01
same,normalized growth,[19],1.01
same,normalized growth,[20],1
same,normalized growth,[21],1.04
same,normalized growth,[22],0.996
same,normalized growth,[23],1.03
same,normalized growth,[31],1.06
same,normalized growth,[24],1.01
same,normalized growth,[25],0.996
same,normalized growth,[26],0.969
same,normalized growth,[27],1.03
Cc1ccc(CSC(=N)N)cc1,normalized growth,[1],1.01
same,normalized growth,[2],0.994
same,normalized growth,[28],1.01
same,normalized growth,[3],0.994
same,normalized growth,[4],1
same,normalized growth,[5],0.998
same,normalized growth,[6],0.976
same,normalized growth,[7],1.02
same,normalized growth,[8],0.995
same,normalized growth,[9],0.988
same,normalized growth,[11],1
same,normalized growth,[12],0.973
same,normalized growth,[30],1.01
same,normalized growth,[13],1.01
same,normalized growth,[14],1.01
same,normalized growth,[15],1.01
same,normalized growth,[16],1
same,normalized growth,[17],0.977
same,normalized growth,[18],1
same,normalized growth,[19],1.01
same,normalized growth,[20],0.999
same,normalized growth,[21],1
same,normalized growth,[22],0.995
same,normalized growth,[23],0.0939 (active)
same,normalized growth,[31],1.03
same,normalized growth,[24],1.01
same,normalized growth,[25],0.149 (active)
same,normalized growth,[26],1.01
same,normalized growth,[27],1.01
Cc1ccc(CS/C(N)=N\N)cc1,normalized growth,[1],0.993
same,normalized growth,[2],0.996
same,normalized growth,[28],0.98
same,normalized growth,[3],0.97
same,normalized growth,[5],0.95
same,normalized growth,[6],1
same,normalized growth,[7],1
same,normalized growth,[29],0.978
same,normalized growth,[8],0.836
same,normalized growth,[9],0.983
same,normalized growth,[10],0.995
same,normalized growth,[11],0.978
same,normalized growth,[12],1.02
same,normalized growth,[30],0.982
same,normalized growth,[13],0.846
same,normalized growth,[14],0.99
same,normalized growth,[15],0.952
same,normalized growth,[16],0.889
same,normalized growth,[17],1.01
same,normalized growth,[18],0.989
same,normalized growth,[19],0.976
same,normalized growth,[32],1.05
same,normalized growth,[20],0.979
same,normalized growth,[21],0.963
same,normalized growth,[22],0.999
same,normalized growth,[23],0.976
same,normalized growth,[31],0.854
same,normalized growth,[24],0.967
same,normalized growth,[25],0.969
same,normalized growth,[26],0.907
N=C(N)SCCc1cccc(CCSC(=N)N)c1,normalized growth,[1],0.957
same,normalized growth,"S. cerevisiae deletion strains, locus YAL040C, strain CLN3, hits give low values",1.05
same,normalized growth,"S. cerevisiae deletion strains, locus YCL061C, strain MRC1 (second series), hits give low values",0.984
same,normalized growth,"S. cerevisiae deletion strains, locus YDR363W, strain ESC2, hits give low values",0.997
same,normalized growth,"S. cerevisiae deletion strains, locus YER002W, strain NOP16, hits give low values",1.02
same,normalized growth,[7],0.992
same,normalized growth,[32],1.01
same,normalized growth,[20],1.16
same,normalized growth,"S. cerevisiae deletion strains, locus YNL175C, strain NOP13, hits give low values",1.02
same,normalized growth,"S. cerevisiae deletion strains, locus YNL197C, strain WHI3, hits give low values",0.981
same,normalized growth,"S. cerevisiae deletion strains, locus YNL224C, strain SQS1, hits give low values",1.05
same,normalized growth,[22],0.975
same,normalized growth,"S. cerevisiae deletion strains, locus YOR083W, strain WHI5 (second series), hits give low values",0.963
